Bioassay records from PubChem.
m-calpain inh = calpain II (pig) inhibition | purified calpain II, fluorogenic peptide substrate, 30 min | inhibition, % at 16 µM | 220,000 compounds, 0.37% hits | AID 1236;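 active = inhibition above about 50%, limit read from the data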
ROMK primary = modulators of human ROMK potassium channel; P48048; B-score at 10 µM; AID 1918; Tet-inducible ROMK, thallium flux fluorescence; actives lie on both sides; 130,000 compounds, 2% hits;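 active = signal ratio slope over the read window, or its plate-corrected B-score, at least 3 SD from the plate mean, either direction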;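 note: B-score of the F/F0 ratio slope over 7 to 12 s after thallium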
Target sequence (P48048 whole entry, looked up): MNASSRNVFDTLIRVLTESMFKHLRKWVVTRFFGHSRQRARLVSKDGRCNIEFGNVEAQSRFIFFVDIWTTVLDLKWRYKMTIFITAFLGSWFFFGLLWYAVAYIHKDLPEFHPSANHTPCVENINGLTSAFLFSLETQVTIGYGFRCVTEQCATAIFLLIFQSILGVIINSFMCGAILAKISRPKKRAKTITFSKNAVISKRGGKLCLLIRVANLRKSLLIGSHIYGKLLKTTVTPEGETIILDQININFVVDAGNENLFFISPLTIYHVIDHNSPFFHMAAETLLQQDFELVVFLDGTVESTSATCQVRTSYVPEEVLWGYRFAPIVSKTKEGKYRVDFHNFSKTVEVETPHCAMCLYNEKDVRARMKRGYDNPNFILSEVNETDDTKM
KCC2 mod = modulates chloride dependent transport by human KCC2; 190,000 compounds, 2.2% hits; B-score of Tl+ flux slope (higher = more flux/activation; lower = inhibition) at 10 µM; Q9H2X9; KCC2 cells, thallium flux FluoZin-2 fluorescence;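 active = thallium flux slope and its plate-corrected score both differing from the plate sample mean at a set confidence after two filtering rounds, in either direction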;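 note: slope of fluorescence scaled to starting intensity during 10 to 20 s after thallium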
WT yeast gro inh = growth inhibition of WT yeast, mitochondrial fusion screen. mitochondrial fusion phenotypic screen, WT strain. inhibition, % at 10 µM. 190,000 compounds, 2.1% hits. AID 1362; in the data active = inhibition above about 58%; tested in S. cerevisiae
Lmaj promast = inhibitors of Leishmania major promastigote growth; Leishmania major promastigotes, resazurin fluorescence viability; inhibition, % at 10 µM; 200,000 compounds, 9% hits; AID 1063; in the data active = inhibition above about 50%;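 note: promastigotes grown with compound for 44 hours at 28 °C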
* = called active by the depositor; x = no result given. A selection: hits, their analogues and other compounds. The true share with any hit is near 12%.

SMILES	m-calpain inh	ROMK primary	KCC2 mod	WT yeast gro inh	Lmaj promast
CCCCNc1nc(N(C)c2ccccc2)nc(-n2ccnc2)n1	24	1.2	-0.028	50	98*
CCC(=O)NC(NC(=S)Nc1cccc2cccnc12)C(Cl)(Cl)Cl (stereo not given)	8	-0.29	-0.12	-6	1
CCn1ccnc1CNCc1cn(-c2cc(C)ccc2C)nc1-c1ccccc1	20	-0.7	-1.3	32	65*
Cc1ccccc1NC(=S)N1CCN(Cc2ccc3c(c2)OCO3)CC1	-5	x	1.2	-3	24
Cc1cc(S(=O)(=O)N2CCN(c3ccccc3C)CC2)ccc1F	-1	x	x	61*	-2
O=C(NC1CCCc2ccccc21)C1CCN(S(=O)(=O)c2ccccc2F)CC1 (stereo not given)	22	0.25	0.96	26	85*
CCOC(=O)C1(CC2CC2)CCN(S(=O)(=O)/C=C/c2ccccc2)CC1	28	-1.5	-0.65	22	4
N#CCCN(Cc1cccnc1)C(=O)Nc1ccc(Cl)c(Cl)c1	-9	x	0.56	11	95*
O=C(CCc1ccccc1)Nc1nnc(-c2ccc3c(c2)CCCC3)o1	12	x	2.6	66*	12
O=[N+]([O-])c1ccc(OCCCCN2CCCCC2)cc1	5	x	1.1	0	89*
CC1CCN(CCOCCOc2ccc(Br)cc2Cl)CC1	-8	-2.1	-0.59	43	99*
Cc1cccc(NCc2nc3ccccc3n2Cc2ccccc2)c1	26	-0.24	x	75*	30
Cc1cccc(/C=N/Nc2ccc3ccccc3n2)c1	-27	0.26	0.71	64*	34
Cc1cccc(N2CCN(C(=O)COc3ccc4c(c3)CCC4)CC2)c1C	13	x	-0.16	73*	-6
CCN(CC)N=Nc1ccc(C(=O)O)cc1	0	1.8	-0.5	-6	69*
O=C(NC12CC3CC(CC(C3)C1)C2)c1ccc(-c2cccc(Cl)c2)o1	16	x	-0.2	66*	22
O=C(CNC(=O)c1ccccc1)N/N=C/c1ccccc1Cl	6	0.5	-0.21	-2	31
O=C(/C=C/c1ccccc1)N1c2ccccc2Sc2ccc(C(F)(F)F)cc21	41	0.79	0.44	28	97*
COc1ccc2cc(S(=O)(=O)NCCCN3CCOCC3)ccc2c1	3	-1.1	-0.14	-7	89*
CCC(=Nc1ccccc1O)C1=C(O)CC(c2ccccc2)CC1=O (stereo not given)	8	x	-2.8	x	x
O=C1c2ccccc2C(=O)N1Cc1ccccn1	-32	1.5	x	-3	-15
Fc1cccc2sc(Nc3nnc(-c4ccccc4)o3)nc12	-20	7*	x	5	83*
COc1cc(CNC(C)c2ccccc2)cc(Cl)c1OCC(=O)Nc1ccccc1 (stereo not given)	16	0.3	0.12	29	33
COC(=O)c1ccc(S(=O)(=O)N2CCC(C(N)=O)CC2)n1C	-1	0.65	1.2	x	x
COc1ccccc1C(=O)O/N=C(/c1ccncc1)c1ccc([N+](=O)[O-])cc1	1	-0.1	-2.8	8	5
SMILES	m-calpain inh	ROMK primary	KCC2 mod	WT yeast gro inh	Lmaj promast
O=C1C2C(c3ccccc3)=NN(c3ccccc3)C2C(=O)N1c1ccccc1 (stereo not given)	-379	x	0.00044	3	59*
COc1cc([N+](=O)[O-])ccc1NC(=S)NC(=O)CC(C)(C)C	0	0.77	0.57	6	7
Cc1ccc(C(=O)NNC(=O)CCN2C(=O)C3CCCCC3C2=O)cc1 (stereo not given)	-2	x	-0.45	-19	-6
COc1ccccc1N1CCN(C(=O)c2ccc(CSc3ccccc3)cc2)CC1	47	x	-0.16	61*	6
COCCNC(=S)N(Cc1cc2cc(C)ccc2n2nnnc12)C1CCCC1	16	-0.023	-0.32	3	12
COc1cccc(C(=O)OC2CCN(C)CC2)c1	28	0.026	-0.26	4	2
CCOC(=O)N1CCC(NC(=S)Nc2ccc3nc(N4CCN(C)CC4)cc(C)c3c2)CC1	-60	0.31	-0.4	-5	16
COCCN(CCOC)S(=O)(=O)c1ccc(C(=O)Nc2ccc([N+](=O)[O-])cc2OC)cc1	16	0.49	-0.023	5	-3
CN=C(c1ccc([N+](=O)[O-])cc1)N1CCCCC1	-23	-0.35	-0.11	-13	-6
CN(C)C(=O)CSc1nnc(CCCCCNC(=O)OC(C)(C)C)o1	-6	x	0.86	65*	-4
CCc1nnc(N2C(=O)c3ccc(Oc4ccc([N+](=O)[O-])cc4)cc3C2=O)s1	-32	0.99	-2.8	-18	-8
COc1ccc(CNC2CC(=O)N(C)C2=O)cc1 (stereo not given)	-8	0.37	1.1	19	-7
CCC(Nc1ccc(OC)cc1)C(=O)N/N=C/c1ccc([N+](=O)[O-])cc1 (stereo not given)	4	-0.075	0.79	-4	-4
